This passage reports outcome results from PubChem BioAssay (NCATS).

Inconclusive results are not listed. The source made the active and inactive calls. The call rests on the fitted dose curve; in most records, active means well fitted cell-killing curve with a large enough effect; inconclusive means small, poorly fitted or top-dose-only effect; inactive means flat fitted curve, though single readings scatter.

The test can be described thus: Cell Viability - LYMP2-015 (AID 971). Further: nearly all actives have a fitted effect of over 55% in size. The note with it: LYMP2-015 lymphoblastoid cell viability; series mostly up to 92.2 µM. An excerpt: NIH Chemical Genomics Center [NCGC]
NIH Molecular Libraries Screening Centers Network [MLSCN]
National Institutes of Environmental Health Sciences [NIEHS]
National Toxicology Program [NTP]
We have developed a 1536-well cell-based assay for quantitative high throughput screening (qHTS) against a number of cell lines to determine in vitro cytotoxicity of small molecules. This particular assay uses a human lymphoblastoid cell line (LYMP2-015) purchased from Coriell Institute for Medical Research.
NCGC Assay Protocol Summary:
The CellTiter-Glo luminescent cell viability assay (Promega) is a homogeneous method to measure the number of viable cells in culture. The end point readout of this assay is based on quantitation of intracellular ATP, an indicator of metabolic activity, using the luciferase reaction. Luciferase catalyzes the oxidation of beetle Luciferin to oxyluciferin and light in the presence of ATP. The luminescent signal is proportional to amount of ATP present.
Using the CellTiter-Glo luminescent cell viability assay, the amount of cellular ATP was measured in the lymphoblastoid cell line with complete culture medium following compound treatment for 24 hours. The assay was performed in opaque white Kalypsys 1536-well plates. In the screen, tetraoctylammonium bromide was used as positive control. Library compounds were measured for their ability to cause acute toxicity in the cell line, as reflected by a decrease in intracellular ATP levels, in a concentration-dependent manner. […] AC50 values were determined from concentration-response data modeled with the standard Hill equation.
qHTS protocol for CellTiter Glo lymphoblastoid cellular assay
[Step] [Parameter] [Value] [Description]
1. Reagent; 5 uL; 2500 lymphoblastoid cells/well
2. Time; 5 hr; 37 C incubation
4. Controls; 23 nL; Tetraoctylammonium bromide 6.4pM to 92 uM
5. Time; 24 hr; 37 C incubation
6. Reagent; 5 uL; CellTiter Glo reagent
7. Time; 30 min; Room Temperature
8. Detection; Luminescence; Viewlux plate reader
Keywords: cell viability, cytotoxicity, lymphoblastoid cell line, luminescence, NTPHTS, NTPHTS_NCGC, NIEHS, DSSTox, MLSMR, MLSCN, NIH Roadmap, qHTS, NCGC
On to `COc1ccc(C(Cl)=C(c2ccc(OC)cc2)c2ccc(OC)cc2)cc1`, for which the result was inactive.

`CCCCC(CC)COC(=O)c1ccc(N(C)C)cc1` (stereo not drawn): the outcome was inactive. The entry for `C/C=C/c1ccc(O)c(OC)c1` is “inactive”; for `O=C(O)c1ccc(S(=O)(=O)N(Cl)Cl)cc1` it is “inactive”. For the compound `CCOc1ccccc1C(N)=O`, the compound was classed as inactive.

On to `NC(=O)c1ccccc1O`, for which the compound was classed as inactive. With `OC[C@H]1O[C@@H]2O[C@H]3[C@H](O)[C@@H](O)[C@@H](O[C@H]4[C@H](O)[C@@H](O)[C@@H](O[C@H]5[C@H](O)[C@@H](O)[C@@H](O[C@H]6[C@H](O)[C@@H](O)[C@@H](O[C@H]7[C@H](O)[C@@H](O)[C@@H](O[C@H]8[C@H](O)[C@@H](O)[C@@H](O[C@H]1[C@H](O)[C@H]2O)O[C@@H]8CO)O[C@@H]7CO)O[C@@H]6CO)O[C@@H]5CO)O[C@@H]4CO)O[C@@H]3CO` the entry was “inactive”; with `CCCN(CCC)S(=O)(=O)c1ccc(C(=O)O)cc1`, “inactive”. On to `COc1cc([C@H]2Oc3cc([C@H]4Oc5cc(O)cc(O)c5C(=O)[C@@H]4O)ccc3O[C@@H]2CO)ccc1O`, for which the outcome was inactive. Consider `C=C[C@H]1CN2CC[C@H]1C[C@@H]2[C@@H](O)c1ccnc2ccc(OC)cc12`, for which the compound was classed as inactive. With `CCOc1ccc(NC(C)=O)cc1`, the compound was classed as inactive. Consider `NCCNc1cccc2ccccc12`, for which the compound was called inactive. Regarding `COc1ccc(C(=O)c2ccccc2)c(O)c1`, the compound was called inactive.
